Source: PubChem BioAssay (National Center for Advancing Translational Sciences (NCATS))
ELG1 repair inh: qHTS screen for small molecules that inhibit ELG1-dependent DNA repair in human embryonic kidney (HEK293T) cells expressing luciferase-tagged ELG1; HEK293T ELG1-luciferase reporter, luminescence, 16 h; DNA damage induced by 5-fluorouridine; Potency, µM (highest dose often 46.1 µM), usual class: inhibitors; hit rate 2.3% among 330,000; note: nearly all actives have a fitted effect of over 55% in size
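DMSO vehicle served as the neutral condition. Each well held 2,000 cells given 5-fluorouridine plus compound; after 16 hr at 37 °C/5% CO2, ONE-Glo was added and luciferase measured 30 min later.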
ALOX12 inh: Primary qHTS assay for inhibitors of human arachidonate 12S-lipoxygenase (ALOX12): Round 2; Polyunsaturated fatty acid lipoxygenase ALOX12 (Homo sapiens), P18054; purified 12hLO, xylenol orange hydroperoxide absorbance; Potency, µM (highest dose often 108 µM), most hits filed as inhibitors; hit rate 1.1% among 580,000; AID 1671190, 2021
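Purified human 12hLO at 150 nM in 25 mM Hepes, 0.01% Triton X-100, pH 7.0, preincubated 15 min at room temperature with compound. Reaction started with 40 uM arachidonic acid, 30 min at room temperature. Hydroperoxide measured by Fe-xylenol orange, 573/405 nm absorbance ratio.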
TDP1 cell CPT: qHTS for Inhibitors of human tyrosyl-DNA phosphodiesterase 1 (TDP1): qHTS in cells in presence of CPT | hit rate 12% among 420,000 | AID 686979, 2013 | Potency, µM (series often up to 46.2 µM), most hits filed as inhibitors | chicken DT40 Tdp1-/-;hTDP1 cells + 20 nM CPT, ATP luminescence, 48 h; note: nearly all actives have a fitted effect of over 55% in size
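Chicken DT40 Tdp1-/- cells complemented with human TDP1, 400 cells/well, exposed to compounds plus 20 nM camptothecin for at least 48 h at 37 C; viability read as ATP content by CellTiter-Glo luminescence.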
RORgamma inh: qHTS for inhibitors of ROR gamma transcriptional activity. Nuclear receptor ROR-gamma (Mus musculus), P51450. Drosophila S2 Gal4-RORgamma UAS-luciferase reporter, 20 h. Potency, µM (highest dose often 53.6 µM), usual class: inhibitors. hit rate 5.4% among 310,000. AID 2551, 2010; note: nearly all actives have a fitted effect of over 60% in size
Target sequence (P51450 whole entry, looked up, the tested form may be a part): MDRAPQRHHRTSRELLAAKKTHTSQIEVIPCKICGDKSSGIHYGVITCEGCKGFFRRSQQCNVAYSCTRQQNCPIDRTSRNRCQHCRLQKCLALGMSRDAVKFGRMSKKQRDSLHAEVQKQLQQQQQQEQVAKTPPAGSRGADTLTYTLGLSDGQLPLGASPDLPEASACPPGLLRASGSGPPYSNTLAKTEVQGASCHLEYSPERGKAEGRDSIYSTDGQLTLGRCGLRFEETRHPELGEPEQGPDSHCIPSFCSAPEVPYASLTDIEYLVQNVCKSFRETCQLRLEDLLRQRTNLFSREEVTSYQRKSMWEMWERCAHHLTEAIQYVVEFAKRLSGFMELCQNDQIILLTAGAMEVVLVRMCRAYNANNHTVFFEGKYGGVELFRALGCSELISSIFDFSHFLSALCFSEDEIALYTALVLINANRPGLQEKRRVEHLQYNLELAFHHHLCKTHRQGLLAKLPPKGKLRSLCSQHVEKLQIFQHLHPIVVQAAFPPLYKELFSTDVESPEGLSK
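A Gal4/UAS one-hybrid system in insect cells: metallothionein-promoter Gal4–ROR gamma fusion plus Photinus luciferase reporter. Copper sulfate 700 uM final, 20 hr ambient incubation, luminescent detection after 10 min with reagent.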
TDP1 cell noCPT: qHTS for Inhibitors of human tyrosyl-DNA phosphodiesterase 1 (TDP1): qHTS in cells in absence of CPT. DT40 Tdp1-/- hTDP1 cells, no CPT, ATP luminescence, 48 h. Potency, µM (titrated, usually from 46.2 µM), hits mostly inhibitors. hit rate 15% among 420,000. AID 686978, 2013; note: nearly all actives have a fitted effect of over 55% in size
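Compound effects on proliferation are scored in DT40 Tdp1-/-;hTDP1 cells in the absence of CPT. ATP levels (CellTiter-Glo luminescence) are recorded after a ≥48 hr, 37 °C incubation.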
VP16 counter: VP16 counterscreen qHTS for inhibitors of ROR gamma transcriptional activity. Drosophila S2 Gal4-VP16 UAS-luciferase, luminescence, 20 h. Potency, µM (highest dose often 53.6 µM), usual class: inhibitors. hit rate 3.5% among 310,000;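 note: Gal4-VP16 expression switched on by copper sulfate through the metallothionein promoter; nearly all actives have a fitted effect of over 50% in size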
Numbers stand for hits; n = inactive; u = inconclusive; x = no result given; ! = repeats disagree; [ ] = dose if it differs, or a comment. A selection: hits, their analogues and other compounds. The true share with any hit is near 15%. Calls come from the whole dose curve; as a rule, active = well fitted curve in the direction sought with a large enough effect; inconclusive = small, poorly fitted or top-dose-only effect, or another doubt; inactive = no such curve, though single readings can be large; an effect the other way counts as inactive or inconclusive.

SMILES	ELG1 repair inh	ALOX12 inh	TDP1 cell CPT	RORgamma inh	TDP1 cell noCPT	VP16 counter
CCc1cc2c(NCC3CCCO3)nc(C)nc2s1 (configuration not stated)	u	u	13µM	n	u	n
O=C(Cn1cc(C(F)(F)F)ccc1=O)NCCc1ccc(Cl)cc1Cl	n	n	n	n	n	n
CN(C)C(=O)c1ccc(OC2CCN(C(=O)c3ccc(F)c(F)c3)CC2)nc1	x	n	x	x	x	x
COC(=O)c1cn(NC(=O)c2cnccn2)c(=O)c2ccccc12	n	n	7.3µM	13µM	7.3µM	u
COc1ccc(Cn2nnnc2CN(Cc2cc3ccc(C)cc3[nH]c2=O)C2CCCC2)cc1	12.6µM	n	9.2µM	n	13µM	n
O=C1N/C(=N\N=C\c2ccco2)SC1Cc1ccccc1[N+](=O)[O-] (configuration not stated)	n	n	u	3.2µM	u	5µM
Cc1cc(C)c2c(c1)-c1c(ssc1=S)C(C)(C)N2C(=O)CSc1nncn1C	u	u	26µM	n	23µM	n
COc1ccc(N2Cc3c(ncnc3N3CCC(O)CC3)N(C)CC2=O)cc1	x	n	x	x	x	x
CCCCCn1nc(C(=O)N(C)Cc2ccccc2Cl)c2ccccc2c1=O	x	n	x	x	x	x
COc1ccc2c(c1)CCc1c(C(=O)NCCc3ccc(OC)c(OC)c3)noc1-2	u	n	u	n	13µM	n[0.365 µM]
CCCCCCCCCCCCN1C/C(=C\C(=O)OCC)c2ccccc2S1(=O)=O	n	n	16µM	n	11µM	n
Cn1c(=O)n(C)c2cc(S(=O)(=O)NCCc3ccccc3)ccc21	u	n	23µM	n[10 µM]	23µM	n
O=C(CCCc1ccc(-c2ccccc2F)cc1)Nc1ccc(O)cc1	x	n	x	1.6µM	x	4.5µM
CCOC(=O)c1c(C)[nH]c(C(=O)Nc2ccc(NC(C)=O)cc2)c1C	n	u	n	n	n	n
CCn1cc(S(=O)(=O)N2CCCC(Cc3ncc(C)n3Cc3ccccc3)C2)cn1 (configuration not stated)	x	n	x	x	x	x
CO/C([O-])=N/c1c[n+](-c2ccc(Cl)cc2)no1	u	25µM	u	n	n	n
O=C(N/N=C/c1cccc([N+](=O)[O-])c1O)C(O)(c1ccccc1)c1ccccc1	n	n	u	0.708µM	25.9µM	1.26µM
Clc1cccc(-n2nnnc2NCc2ccccc2Oc2ccccn2)c1Cl	x	12.2µM	x	x	x	x
O=C(NCc1ccco1)C1Cc2ccccc2CN1S(=O)(=O)c1ccccc1F (configuration not stated)	x	u	18.4µM	x	u	x
C=CCn1c(SCc2c(F)cccc2Cl)nnc1-c1ccco1	n	n	20.6µM	n	16.4µM	n
CS(=O)(=O)N(CC(=O)N1CCN(c2ccccc2)CC1)c1cc(C(F)(F)F)ccc1Cl	n	n	u	n	n	n
CC1(C)CC(=O)C(C=NCc2ccccn2)=C(O)C1	u	n	n	7.1µM	n	16µM
O=C(NNC(=O)c1ccc([N+](=O)[O-])cc1)c1ccc(Br)cc1	n	n	n	n	n	n
C#CCNC(=O)c1onc(-c2ccc(OC)cc2)c1[C@H](C)O	x	n	x	x	x	x
CC1CCC(C(=O)NNC(=O)c2cc(-c3ccco3)[nH]n2)CC1 (configuration not stated)	n	n	18µM	n	16µM	n[10 µM]
SMILES	ELG1 repair inh	ALOX12 inh	TDP1 cell CPT	RORgamma inh	TDP1 cell noCPT	VP16 counter
CCC1CN(C(=O)Nc2cccc(OC)c2)c2ccccc2O1 (configuration not stated)	x	n	u	x	23.1µM	x
Cc1c(OCC(=O)NC2CCN(Cc3ccccc3)CC2)ccc2c3c(c(=O)oc12)CCC3	n	n	16µM	n	u	n
Clc1ccc(-c2ccc(/C=N/Nc3cc(N4CCOCC4)nc(N4CCOCC4)n3)o2)cc1	5.8µM	n	n	u	16µM	n
O=[N+]([O-])c1ccc(/C=C/c2nc3ccc([N+](=O)[O-])cc3[nH]2)cc1	n	n	5.8µM	n[10 µM]	4.1µM	u
C=C[C@]1(C)C[C@@H](OC(=O)CSCCN(CC)CC)[C@]2(C)[C@H](C)CC[C@]3(CCC(=O)[C@H]32)[C@@H](C)[C@@H]1O	x	x	7.5µM	x	3µM	x
Cc1ccc(S(=O)(=O)N2CCN(Cc3coc(-c4cccs4)n3)CC2)cc1	x	n	x	x	x	x
CCC12CN3CC(CC)(CN(C1)C3c1ccco1)C2=O (configuration not stated)	x	n	x	x	x	x
Cc1cc(C)c2ccc3nc(C)c(C)c3c2[nH]1	x	n	x	x	x	x
CC(=O)Nc1ccc(NC(=S)NC(=O)/C=C/c2ccco2)cc1	n	n	u	n	u	n
CC(C)(C)c1ccc(-n2ncc3c2CCCC3NC(=O)CCN2CCCO2)cc1 (configuration not stated)	n	n	23µM	n	u	u
COC(=O)c1ccc2nc(-c3ccccc3)c(Cc3ccccc3OC)n2c1	x	u	18.4µM	x	16.4µM	x
C=CCOc1c(CNc2ccc(C(=O)O)cc2)cccc1OCC	u	n	n	n	n	u
Cc1ccc(CNC(=O)c2ccc(C(F)(F)F)cc2)cc1	x	n	x	x	x	x
O=C(c1ccncc1)N1CCn2c(nnc2-c2cncc(Br)c2)C1	x	n[6.33 µM]	x	x	x	x
CCc1ccccc1OCC(=O)Nc1cccc(S(=O)(=O)NCc2ccco2)c1	u	n	18µM	x	u	x
CCNC(=O)/C(C#N)=C/c1c(N(Cc2ccccc2)Cc2ccccc2)nc2ccccn2c1=O	11.6µM	n	u	n	u	n
O=C(c1cn[nH]c1)N1CCC(c2nc(CCOCC3CC3)no2)C1 (configuration not stated)	x	n	x	x	x	x
CCn1c(C(=O)NCc2cccc(Br)c2)cc2oc3ccccc3c21	x	n	u	x	15µM	x
O=C(CSc1nc2ccccc2o1)Nc1nc(-c2ccccc2)c(-c2ccccc2)s1	u	n	18.4µM	n	11.6µM	u
COCCn1c(CN2CCCCC2C)nc2c1c(=O)n(C)c(=O)n2C (configuration not stated)	x	n	x	x	x	x
COc1ccc(N2C(=O)C3(CCCCC3)C2C(=O)NCCCN2CCCC2=O)cc1 (configuration not stated)	x	n	x	x	x	x
COc1cccc(-c2cc3nc(C)cc(N4CCN(C(=O)c5ccoc5)CC4)n3n2)c1	x	n	u	x	21µM	x
CS(=O)(=O)N(CCc1ccccc1)CC(=O)N1CCN(c2ccc(F)cc2)CC1	u	n	u	n	23µM	n
COc1cc2cc(CN(Cc3nnnn3Cc3ccco3)C3CCCCC3)c(=O)[nH]c2cc1OC	n	u	n	n	n	n
O=C1c2ccccc2C(Nc2ccc3c(c2)OCCO3)N1Cc1ccc2c(c1)OCO2 (configuration not stated)	u	n	u	n	u	n
